For some of these results: Potency and affinity values are given separately.
How the values were obtained:
Set-up in all cases: scale not given: direction of the effect not stated beside the values
[1] = target: Protein translocase subunit SecA (Escherichia coli (strain K12)) (UniProt P10408); assay: Assay to Identify E. coli SecA ATPase Inhibitors; type: functional; conditions: 30 µM
[2] = target: T1, Ubiquitin-activating enzyme e1, putative (Leishmania donovani (strain BPK282A1)) (UniProt E9BSI1); assay: Leishmania donovani Ubiquitin Activating Enzyme (LdE1); type: functional; conditions: 30 µM
T1 sequence (whole entry): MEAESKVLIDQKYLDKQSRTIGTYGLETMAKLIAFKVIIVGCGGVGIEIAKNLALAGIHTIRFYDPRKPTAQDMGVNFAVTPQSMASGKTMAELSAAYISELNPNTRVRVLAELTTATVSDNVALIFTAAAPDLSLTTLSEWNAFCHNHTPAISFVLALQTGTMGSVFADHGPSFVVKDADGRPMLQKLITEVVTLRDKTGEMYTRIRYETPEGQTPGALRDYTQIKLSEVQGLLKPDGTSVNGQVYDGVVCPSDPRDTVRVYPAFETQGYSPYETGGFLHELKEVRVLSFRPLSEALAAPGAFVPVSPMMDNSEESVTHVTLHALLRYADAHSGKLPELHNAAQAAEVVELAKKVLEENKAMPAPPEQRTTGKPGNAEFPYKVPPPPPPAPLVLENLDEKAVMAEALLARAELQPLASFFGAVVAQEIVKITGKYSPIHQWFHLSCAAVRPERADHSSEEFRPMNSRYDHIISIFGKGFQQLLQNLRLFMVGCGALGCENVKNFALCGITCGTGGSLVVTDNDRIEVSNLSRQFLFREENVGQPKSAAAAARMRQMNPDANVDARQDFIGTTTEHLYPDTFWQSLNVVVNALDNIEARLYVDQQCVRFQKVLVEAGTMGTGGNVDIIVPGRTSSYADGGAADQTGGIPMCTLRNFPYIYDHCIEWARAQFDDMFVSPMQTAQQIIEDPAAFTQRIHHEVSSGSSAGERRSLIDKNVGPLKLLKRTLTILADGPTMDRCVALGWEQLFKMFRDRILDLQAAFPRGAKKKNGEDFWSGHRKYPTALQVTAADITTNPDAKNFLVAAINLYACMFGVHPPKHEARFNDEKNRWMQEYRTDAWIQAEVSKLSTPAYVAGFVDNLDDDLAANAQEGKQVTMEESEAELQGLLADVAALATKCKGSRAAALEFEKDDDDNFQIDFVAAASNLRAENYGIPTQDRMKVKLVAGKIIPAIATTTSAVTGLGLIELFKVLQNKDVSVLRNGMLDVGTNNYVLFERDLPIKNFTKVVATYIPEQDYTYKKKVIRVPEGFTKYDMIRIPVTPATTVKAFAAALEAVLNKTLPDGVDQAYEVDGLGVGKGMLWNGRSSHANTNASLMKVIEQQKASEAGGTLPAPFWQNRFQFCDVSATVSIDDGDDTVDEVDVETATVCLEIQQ

[3] = target: AMP-activated protein kinase, AMPK (Homo sapiens) (UniProt P54646+O43741+P54619+Q9UGJ0+Q9Y478+Q13131+Q9UGI9); assay: AMP-dependent Kinase enzyme assay. An in vitro enzyme assay that detects ADP turnover that is directly proportional to AMPK activity. This uses naive AMPK that is activated during the assay with MK-8722; type: functional; conditions: 30 µM
[4] = target: Sialic acid-binding Ig-like lectin 9 (Homo sapiens) (UniProt Q9Y336); assay: Hs-Siglec9 ALPHAscreen SOP 20170721; conditions: 10 µM
[5] = tested on: Trypanosoma cruzi; assay: Trypanosoma cruzi phosphomannomutase and mannose-1-phosphate guanylyltransferase assay; type: functional; conditions: 10 µM
[6] = target: T2, Arginase-2, mitochondrial (Homo sapiens) (UniProt P78540); assay: in vitro enzyme assay to detect the production of urea directly proportional to the activity of Arginase II; type: functional; conditions: 33.3 µM; also: in the data most compounds retested in dose-response had high values
T2 sequence (whole entry): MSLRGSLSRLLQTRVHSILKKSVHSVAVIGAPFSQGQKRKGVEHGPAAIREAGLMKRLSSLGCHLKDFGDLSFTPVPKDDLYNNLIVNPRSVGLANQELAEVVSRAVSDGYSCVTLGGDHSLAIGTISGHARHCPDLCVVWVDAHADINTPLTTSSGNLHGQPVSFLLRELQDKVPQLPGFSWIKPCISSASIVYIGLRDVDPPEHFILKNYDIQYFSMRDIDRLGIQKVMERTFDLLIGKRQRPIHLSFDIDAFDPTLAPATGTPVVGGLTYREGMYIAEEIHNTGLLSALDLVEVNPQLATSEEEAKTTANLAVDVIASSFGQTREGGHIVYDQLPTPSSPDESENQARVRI

[7] = target: T3, Proteasome subunit beta (Trypanosoma cruzi) (UniProt O96673); assay: Trypanosoma cruzi proteasome chymotrypsin-like activity (TcProtChymo) assay.; also: in the data most compounds retested in dose-response had high values; type: functional; conditions: 9.37 µM
T3 sequence (whole entry): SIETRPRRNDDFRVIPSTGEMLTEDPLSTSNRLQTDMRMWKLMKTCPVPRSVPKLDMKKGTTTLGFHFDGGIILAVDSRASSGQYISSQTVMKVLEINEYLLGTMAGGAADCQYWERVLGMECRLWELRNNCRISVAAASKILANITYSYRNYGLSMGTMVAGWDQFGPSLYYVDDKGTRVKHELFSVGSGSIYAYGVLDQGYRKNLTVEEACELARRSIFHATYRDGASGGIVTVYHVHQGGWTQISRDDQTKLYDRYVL

[8] = species on record: Homo sapiens; assay: To identify inhibition of the IFN signalling (Jak-Stat) pathway via expression of an eGFP reporter gene under the control of an IFN-stimulated response element (ISRE) containing MxA promoter.; type: functional; conditions: 30 µM
[9] = target: T4, Tyrosyl-tRNA synthetase, putative (Trypanosoma cruzi (strain CL Brener)) (UniProt Q4DSP6); assay: Trypanosoma cruzi tyrosyl tRNA synthetase (TcYRS) _High Tyrosine SOP; type: functional; conditions: 30 µM; also: in the data most compounds retested in dose-response had high values
T4 sequence (whole entry): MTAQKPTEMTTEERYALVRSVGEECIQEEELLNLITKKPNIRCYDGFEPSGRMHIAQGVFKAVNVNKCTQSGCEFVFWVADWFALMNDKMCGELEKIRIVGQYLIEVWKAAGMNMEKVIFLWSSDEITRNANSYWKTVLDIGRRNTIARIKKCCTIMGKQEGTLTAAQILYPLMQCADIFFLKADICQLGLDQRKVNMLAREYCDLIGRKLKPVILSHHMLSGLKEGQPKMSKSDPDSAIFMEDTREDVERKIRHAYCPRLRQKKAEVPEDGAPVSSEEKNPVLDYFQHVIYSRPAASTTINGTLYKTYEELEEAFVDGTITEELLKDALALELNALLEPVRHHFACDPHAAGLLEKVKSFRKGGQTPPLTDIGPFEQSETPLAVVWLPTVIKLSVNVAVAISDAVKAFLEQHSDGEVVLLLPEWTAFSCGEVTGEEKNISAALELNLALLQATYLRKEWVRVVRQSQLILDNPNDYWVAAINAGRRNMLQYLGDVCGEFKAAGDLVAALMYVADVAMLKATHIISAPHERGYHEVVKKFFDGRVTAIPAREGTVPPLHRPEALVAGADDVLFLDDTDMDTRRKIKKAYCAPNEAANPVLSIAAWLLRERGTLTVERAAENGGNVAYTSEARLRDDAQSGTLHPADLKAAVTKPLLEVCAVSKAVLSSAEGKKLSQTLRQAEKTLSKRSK

[10] = target: T4, Tyrosyl-tRNA synthetase, putative (Trypanosoma cruzi (strain CL Brener)); assay: Trypanosoma cruzi tyrosyl tRNA synthetase (TcYRS) SOP; type: functional; conditions: 30 µM
[11] = target: Chromo domain-containing protein 1 (Saccharomyces cerevisiae (strain ATCC 204508 / S288c) (Baker's yeast)) (UniProt P32657); assay: ScCHD-1 Enzyme Inhibition Assay; type: functional; conditions: 30 µM; also: in the data most compounds retested in dose-response had high values
Sequence of Chromo domain-containing protein 1 (Saccharomyces cerevisiae (strain ATCC 204508 / S288c) (Baker's yeast)) (P32657 whole entry, the tested form may be a part): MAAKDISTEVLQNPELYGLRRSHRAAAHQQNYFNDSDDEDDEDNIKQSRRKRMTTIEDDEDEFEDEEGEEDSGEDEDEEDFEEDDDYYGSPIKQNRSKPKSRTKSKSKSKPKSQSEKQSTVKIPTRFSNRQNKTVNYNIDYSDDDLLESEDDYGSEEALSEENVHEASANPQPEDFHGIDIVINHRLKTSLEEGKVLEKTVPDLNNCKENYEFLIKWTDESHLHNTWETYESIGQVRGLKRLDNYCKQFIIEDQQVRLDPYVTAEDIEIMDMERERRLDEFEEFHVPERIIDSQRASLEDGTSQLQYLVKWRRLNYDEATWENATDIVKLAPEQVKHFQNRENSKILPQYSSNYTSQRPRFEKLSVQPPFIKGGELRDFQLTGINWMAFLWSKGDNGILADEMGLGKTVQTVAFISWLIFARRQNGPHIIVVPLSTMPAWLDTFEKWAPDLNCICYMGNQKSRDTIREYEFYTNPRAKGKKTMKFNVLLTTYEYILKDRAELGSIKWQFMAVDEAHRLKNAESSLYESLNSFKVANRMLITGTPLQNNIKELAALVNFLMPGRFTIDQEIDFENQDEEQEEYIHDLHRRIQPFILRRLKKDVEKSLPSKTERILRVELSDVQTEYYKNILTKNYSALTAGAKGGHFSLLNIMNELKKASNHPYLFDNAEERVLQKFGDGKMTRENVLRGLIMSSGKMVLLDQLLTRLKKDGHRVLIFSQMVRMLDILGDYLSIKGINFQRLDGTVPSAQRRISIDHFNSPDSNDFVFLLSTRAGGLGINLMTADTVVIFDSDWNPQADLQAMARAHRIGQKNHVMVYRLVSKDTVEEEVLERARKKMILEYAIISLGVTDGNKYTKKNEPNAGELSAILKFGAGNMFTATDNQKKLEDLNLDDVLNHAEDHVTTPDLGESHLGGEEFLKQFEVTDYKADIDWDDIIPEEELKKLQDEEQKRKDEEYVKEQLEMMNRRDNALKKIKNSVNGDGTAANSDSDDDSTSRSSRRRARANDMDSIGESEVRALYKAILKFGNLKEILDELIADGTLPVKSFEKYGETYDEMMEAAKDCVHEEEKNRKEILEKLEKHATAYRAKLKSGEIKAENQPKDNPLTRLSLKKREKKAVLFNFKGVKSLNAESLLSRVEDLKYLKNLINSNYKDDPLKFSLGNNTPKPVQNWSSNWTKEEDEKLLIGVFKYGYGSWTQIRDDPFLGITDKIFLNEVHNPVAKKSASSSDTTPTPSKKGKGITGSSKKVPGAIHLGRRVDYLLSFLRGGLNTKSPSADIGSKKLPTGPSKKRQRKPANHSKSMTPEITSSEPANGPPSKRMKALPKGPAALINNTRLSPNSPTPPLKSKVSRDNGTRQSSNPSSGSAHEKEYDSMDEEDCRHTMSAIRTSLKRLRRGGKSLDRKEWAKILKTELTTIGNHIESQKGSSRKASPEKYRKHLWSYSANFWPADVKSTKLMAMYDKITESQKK

Sequence of Sialic acid-binding Ig-like lectin 9 (Homo sapiens) (Q9Y336 whole entry): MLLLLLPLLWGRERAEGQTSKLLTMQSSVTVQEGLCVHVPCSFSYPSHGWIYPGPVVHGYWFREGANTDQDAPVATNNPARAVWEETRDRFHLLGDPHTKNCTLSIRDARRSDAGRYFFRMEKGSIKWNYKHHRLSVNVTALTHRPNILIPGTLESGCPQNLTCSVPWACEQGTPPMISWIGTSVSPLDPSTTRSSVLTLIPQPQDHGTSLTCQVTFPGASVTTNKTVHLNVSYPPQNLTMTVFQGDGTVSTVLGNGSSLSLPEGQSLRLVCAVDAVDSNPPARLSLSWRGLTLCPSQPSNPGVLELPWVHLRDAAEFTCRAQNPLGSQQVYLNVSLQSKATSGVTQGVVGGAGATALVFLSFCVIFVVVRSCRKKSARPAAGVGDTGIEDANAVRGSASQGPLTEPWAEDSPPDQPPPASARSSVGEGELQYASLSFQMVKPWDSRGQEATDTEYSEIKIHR
Sequence of Protein translocase subunit SecA (Escherichia coli (strain K12)) (P10408 whole entry): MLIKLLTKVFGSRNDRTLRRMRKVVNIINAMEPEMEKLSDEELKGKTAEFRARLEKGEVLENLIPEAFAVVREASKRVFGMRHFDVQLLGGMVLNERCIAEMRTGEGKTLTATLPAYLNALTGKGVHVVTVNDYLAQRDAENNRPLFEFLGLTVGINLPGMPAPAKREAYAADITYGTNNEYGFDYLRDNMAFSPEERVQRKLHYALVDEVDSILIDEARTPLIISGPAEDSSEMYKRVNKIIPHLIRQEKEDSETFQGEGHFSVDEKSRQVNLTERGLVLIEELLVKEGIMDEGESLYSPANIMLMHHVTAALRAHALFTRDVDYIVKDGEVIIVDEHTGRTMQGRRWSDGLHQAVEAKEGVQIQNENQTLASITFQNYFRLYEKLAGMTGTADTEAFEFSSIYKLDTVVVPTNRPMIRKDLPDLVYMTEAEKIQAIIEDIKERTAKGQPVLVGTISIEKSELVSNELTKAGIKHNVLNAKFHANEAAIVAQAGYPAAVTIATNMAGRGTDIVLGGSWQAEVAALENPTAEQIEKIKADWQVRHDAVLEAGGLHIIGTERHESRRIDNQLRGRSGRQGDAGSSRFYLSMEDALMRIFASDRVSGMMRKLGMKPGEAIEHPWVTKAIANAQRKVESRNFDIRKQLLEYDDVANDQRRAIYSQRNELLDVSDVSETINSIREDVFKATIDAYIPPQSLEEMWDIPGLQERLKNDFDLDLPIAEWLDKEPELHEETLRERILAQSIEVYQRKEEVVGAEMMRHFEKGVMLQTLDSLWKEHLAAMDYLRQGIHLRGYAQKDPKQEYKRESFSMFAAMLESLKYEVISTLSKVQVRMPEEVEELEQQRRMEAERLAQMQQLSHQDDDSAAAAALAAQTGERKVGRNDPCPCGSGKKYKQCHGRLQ

SMILES	Percent Effect [1] [%]	Percent Effect [2] [%]	Percent Effect [3] [%]	Percent Effect [4] [%]	Percent Effect [5] [%]	Percent Effect [6] [%]	Percent Effect [7] [%]	Percent Effect [8] [%]	Percent Effect [9] [%]	Percent Effect [10] [%]	Percent Effect [11] [%]
CN(Cc1nnc(-c2ccco2)o1)CC1CCCN1c1cccnn1 (configuration not stated)	-4.76	10.4	-4.64	-13.5	-0.881	2.32	21.9	15.6	4.76	9.41	-19.2
COC1CCN(C(=O)Cc2csc(-c3ncccn3)n2)CC1	-1.74	10.5	1.3	6.25	6.96	3.83	9.19	-15.6	2.45	17.1	-5.39
CCCNC(=O)N1CCC(Oc2cc(C)ccc2F)(C(=O)O)CC1	-2.42	9.72	-3.19	22.9	6.9	24.3	1.75	-5.25	-1.05	10.3	-1.57
CCCNC(=O)CNc1ccc(C(=O)N2CCCCC2C)cc1C (configuration not stated)	-7.8	18.2	1.99	-9.58	-8.99	0.712	8.62	35.5	5.83	12.2	-8
Cc1cccnc1NC(=O)C1CCCN1Cc1ccccc1 (configuration not stated)	-3.6	2.67	-2.13	-2.53	-9.06	-3.12	21.3	16.8	0.546	-1.24	-9.24
Cc1cccc(CN2C[C@@H]3CN(C(=O)c4ccsc4)C[C@@H]3C2=O)c1	-2.06	7.79	5.77	6.12	-3.25	0	13	18.7	3.23	8.64	0.397
Cc1cc(N2CCCCCC2)n2nc(C)c(C)c2n1	-1.9	4.17	-3.08	0.107	12.2	-0.883	23.3	3.63	0	12.8	-7.26
COc1ccc(CN(C)C(=O)CCC(=O)c2cccs2)c(OC)c1OC	-2.26	-2.74	-1.79	9.32	2.78	-6.39	10.7	18.4	9.38	21	2.3
COc1ccc(CNCc2ccnc(N3CCOCC3)c2)c(OC)c1	-4.43	8.11	-10.3	1.04	-3.49	3.21	7.75	28.2	3.45	6.17	-4.72
CCc1noc(CN2CCN(C(=O)N(C)C)CC2)n1	-5.22	-2.53	7.62	3.9	-5.38	0.38	4.83	23.4	-5.42	-16.5	-4.89
CCc1c(C(=O)NC2CCS(=O)(=O)C2)cnn1-c1ccc(F)cc1 (configuration not stated)	-2.17	15.2	-2.59	-6.54	8.21	1.9	7.29	-14.4	7.39	21.5	-5.38
c1cnc(N2CCCC(NCc3cccc4c3OCCO4)C2)nc1 (configuration not stated)	-0.886	-5.41	-2.02	-1.18	3.87	-4.81	7.21	10.1	4.43	3.7	-2.9
COCCn1cc2c(n1)C(CNCc1ccc(F)cc1)OCC2 (configuration not stated)	-5.93	8.11	-0.136	-5.65	-0.195	5.42	16.8	-4.69	11.9	11	-6.25
O=C1N(c2ccc(Br)cc2)Cc2nc(=O)[nH]n21	-6.3	22.7	-2.95	0.772	1.38	-1.58	4.44	7.62	5.29	15.4	-11.8
O=C(NCc1cnc2n1CCN(Cc1ccsc1)CC2)C1CCC1	-5.62	8.11	-0.353	4.49	0.293	3.72	5.24	-5.3	7.53	13.6	-4.47
CCN(CC(=O)NC(C)C)S(=O)(=O)N1CCC(C)C1 (configuration not stated)	-2.1	0	-2.33	-4.69	2.05	1.24	5.24	-14.3	1.07	6.17	-6.4
CCOCCCC(=O)NCCC(=O)N1CCN(c2ccccn2)CC1	-3.47	7.89	4.17	5.65	-3.99	-4.73	13.3	2.43	5.32	13	-4.16

Source: ChEMBL document CHEMBL3988442, “University of Dundee, Small-Polar-MMV Screening Library” (2021)
